# Out of some 13,000 compounds screened, about 3,200 (25%) showed an effect of 50% or more. Some of the results follow.
# System: P. falciparum stage V gametocytes
# Design: BacTiter-Glo ATP luminescence viability of purified stage V gametocytes in 384-well plates, per cent inhibition versus DMSO
# Settings: 48 h, 5 µM; inhibitor
row,Structure (SMILES),% Inhibition [%]
1,Cn1cc(C2CCN(CCCCNC(=O)c3ccc(C(=O)Nc4ccc(C#N)cc4)cc3)CC2)c2ccccc21 [TCMDC-138788],-0.3465
2,CCCCCCCCN1CCN(CCCCCCNc2c3ccccc3nc3ccccc23)CC1 [TCMDC-138015],122.1
3,Cc1ccc(NC(=O)Nc2ccc(Cl)cc2)cc1-c1cccc(C(=O)Nc2ccc(F)cc2)c1 [TCMDC-133591],-12.79
4,CCN(CCCN1CCCCC1)c1nc(C)cc(Nc2ccc(Cl)cc2)n1 [TCMDC-137045],21.21
5,CC1CN(c2cnn(Cc3ccc(NC(=O)Nc4cccc(C(F)(F)F)c4)cc3)c(=O)c2Cl)CC(C)N1 (centres unmarked) [TCMDC-141938],-19.52
6,COc1ccc2nccc(N3CCC(NCCNCc4ccc5c(n4)NC(=O)CS5)C3)c2n1 (centres unmarked) [TCMDC-134649],67.81
7,CCCC(C)NC(=O)/C=C/c1ccccc1-c1cccc(OC)c1 (stereo not drawn) [TCMDC-136229],-11.68
8,O=C(Cc1n[nH]c(=O)c2ccccc12)Nc1cccc(C(=O)Nc2cccc(C(F)(F)F)c2)c1 [TCMDC-125260],48.65
9,COc1cc(F)c2ncc(C#N)c(CCN3CCC(NCc4ccc5c(c4)OCCO5)CC3)c2c1 [TCMDC-135367],11.13
10,O=C(Nc1cccc(CN2CCCN(Cc3cccc(O)c3)CC2)c1)c1ccc(-c2ccccc2)cc1 [TCMDC-141848],31.74
11,CN1CCC(C(=O)N(Cc2ccc(-c3ccc(CNCCc4ccc(S(C)(=O)=O)cc4)cn3)cc2)Cc2ccc3c(c2)OCO3)CC1 [TCMDC-141505],98.95
12,CC(=O)N(C)C1CCN(Cc2ccc(-c3cccc(-c4nc5ccc(F)cc5[nH]4)c3)cc2)C1 (centres unmarked) [TCMDC-133885],25.2
13,O=C1CCCC1Sc1nc2ccccc2c(=O)n1-c1ccc(Cl)c(Cl)c1 (centres unmarked) [TCMDC-125029],-36.37
14,CC(Cc1ccc(OCCOc2ccccc2)cc1)NCC(O)c1cccc(Cl)c1 (stereo not drawn) [TCMDC-138939],12.28
15,CC(=O)N(Cc1ccccc1-c1ccc(CNCCc2ccccc2)cc1)C1CCN(Cc2ccccc2)CC1 [TCMDC-140525],102.9
16,COc1ccc(CCNc2ccnc3cc(Cl)ccc23)cc1OC [TCMDC-138550],-32.91
17,Nc1nc(N)c2cc(CNc3ccc(Cl)c(Cl)c3)ccc2n1 [TCMDC-141974],-49.67
18,CCNc1cc(C(=O)N[C@@H](Cc2ccccc2)[C@H](O)CNCCC(C)c2ccccc2)cc(N2CCCC2=O)c1 (some centres unmarked) [TCMDC-141683],6.791
19,CCOc1ccccc1CCNC(C)Cc1ccc(C(=O)Nc2ccc(CC(C)NCCc3cccc(Cl)c3)cc2)cc1 (centres unmarked) [TCMDC-139805],111.8
20,Cc1ccc(NC(=O)c2ccc3ncccc3c2)cc1OC1CCN(Cc2ccc(F)cc2)CC1 [TCMDC-133747],-16.12
21,C/C=C/COc1ccc(-c2c(C)[nH]c(C)c(Cl)c2=O)cc1 [TCMDC-134729],76.24
22,CC(C)(C)OC(=O)NCc1ccc(Nc2nnc(-c3ccc(OCC(=O)NC[C@@H]4CC[C@H]5C[C@@H]4C5(C)C)c([N+](=O)[O-])c3)o2)cc1 [TCMDC-135039],110.7

row,Structure (SMILES),% Inhibition [%]
1,COc1ccc(CNCc2cccc(-c3ccc(-c4nc5c(C)cccc5[nH]4)cc3)c2)cc1 [TCMDC-132726],-14.09
2,Cc1cc(C(=O)Nc2ccc3c(c2)CCN3C2CCN(Cc3csc4ccccc34)C2)no1 (centres unmarked) [TCMDC-135082],15.45
3,COc1ccc(OC)c(-c2ccc(=O)n(CC(=O)Nc3cccc4ccccc34)n2)c1 [TCMDC-125146],85.63
4,O=C(Nc1ccccc1)Nc1cccc(-c2nn3c(OCC4CCCCN4)cccc3c2-c2ccncc2)c1 (centres unmarked) [TCMDC-135465],63.4
5,COc1ccccc1CNC(=O)CCn1c(=O)[nH]c2ccsc2c1=O [TCMDC-123587],30.03
6,CO/C(=C\C=C\c1cc2cc(Cl)c(Cl)cc2[nH]1)C(=O)NC1CC2CCC(C1)N2C (centres unmarked) [TCMDC-139038],73.28
7,c1cn(-c2ccc(CNc3nccc(Nc4ccc(OCCN5CCOCC5)cc4)n3)cc2)cn1 [TCMDC-134665],13.33
8,COc1ccc(NC(=O)c2ccc(-c3nc(-c4ccc(Cl)cc4)cs3)cc2)cc1N1CCN(C)CC1 [TCMDC-138685],18.54
9,O=C(Nc1ccc(CN2CCOCC2)cc1)c1ccc(-c2cc(Cl)ccc2Cl)o1 [TCMDC-125390],-41.52
10,CCC(C)NCCC(c1ccccc1)c1ccccc1O (centres unmarked) [TCMDC-125727],32.82
11,CCCCCCOc1ccc(N2C(N)=NC(N)=NC2(C)C)cc1 [TCMDC-137369],25.73
12,N#Cc1cccc(Nc2cc(C(F)(F)F)nc(Nc3ccccc3)n2)c1 [TCMDC-133458],7.387
13,Clc1ccc(CNc2nc(NCCc3cnc[nH]3)nc(N3CCCC4CCCCC43)n2)cc1 (stereo not drawn) [TCMDC-139743],10.44
14,CCCCc1ccc(-c2c(N)nc(N)nc2CC)cc1 [TCMDC-138064],-26.34
15,O=c1cc(NCCCNCc2cc(Br)cs2)[nH]c2ccccc12 [TCMDC-139310],-17.04
16,O=C(NC1CCCCC1)C(c1cccs1)N(CCc1ccccc1)C(=O)c1ccco1 (centres unmarked) [TCMDC-123798],-17.48
17,COc1ccc2ncc(F)c(CCN3CCC4(CC3)COC(c3cc5c(cn3)OCCO5)=N4)c2n1 [TCMDC-135741],93.18
18,CC[C@H]1CN2CCc3c([nH]c4ccccc34)[C@@H]2C[C@@H]1CC1c2cc(OC)c(OC)cc2CCN1C (some centres unmarked) [TCMDC-142011],-85.21
19,O=c1cc(NCCCNCc2ccc(Cl)c(Cl)c2)[nH]c2ccc(Cl)cc12 [TCMDC-139400],23.89
20,C=CCn1c(Sc2ccc(C#N)c([N+](=O)[O-])c2)nnc1-c1ccc(Cl)cc1 [TCMDC-135600],77.78
21,Cc1cc2ncn(-c3nccc(NCc4ccc(F)c(C)c4)n3)c2cc1C [TCMDC-135880],65.21
22,O=C(Nc1ccc(I)cc1)Nc1ccc(Cn2ncc(N3CCCNCC3)c(Cl)c2=O)cc1 [TCMDC-133322],-17.85

# From PMC4552634, “A New Set of Chemical Starting Points with Plasmodium falciparum Transmission-Blocking Potential for Antimalarial Drug Discovery” (PLoS ONE, 2015)
